Inconclusive results are not listed. Entries that show only a call come without a potency. Calls of active or inactive are those of the source. Calls come from the whole dose curve; as a rule, active = well fitted curve in the direction sought with a large enough effect; inconclusive = small, poorly fitted or top-dose-only effect, or another doubt; inactive = no such curve, though single readings can be large; an effect the other way counts as inactive or inconclusive.
Target: Lysine-specific demethylase 5B (Homo sapiens) (UniProt Q9UGL1)
Sequence (Q9UGL1 whole entry, looked up): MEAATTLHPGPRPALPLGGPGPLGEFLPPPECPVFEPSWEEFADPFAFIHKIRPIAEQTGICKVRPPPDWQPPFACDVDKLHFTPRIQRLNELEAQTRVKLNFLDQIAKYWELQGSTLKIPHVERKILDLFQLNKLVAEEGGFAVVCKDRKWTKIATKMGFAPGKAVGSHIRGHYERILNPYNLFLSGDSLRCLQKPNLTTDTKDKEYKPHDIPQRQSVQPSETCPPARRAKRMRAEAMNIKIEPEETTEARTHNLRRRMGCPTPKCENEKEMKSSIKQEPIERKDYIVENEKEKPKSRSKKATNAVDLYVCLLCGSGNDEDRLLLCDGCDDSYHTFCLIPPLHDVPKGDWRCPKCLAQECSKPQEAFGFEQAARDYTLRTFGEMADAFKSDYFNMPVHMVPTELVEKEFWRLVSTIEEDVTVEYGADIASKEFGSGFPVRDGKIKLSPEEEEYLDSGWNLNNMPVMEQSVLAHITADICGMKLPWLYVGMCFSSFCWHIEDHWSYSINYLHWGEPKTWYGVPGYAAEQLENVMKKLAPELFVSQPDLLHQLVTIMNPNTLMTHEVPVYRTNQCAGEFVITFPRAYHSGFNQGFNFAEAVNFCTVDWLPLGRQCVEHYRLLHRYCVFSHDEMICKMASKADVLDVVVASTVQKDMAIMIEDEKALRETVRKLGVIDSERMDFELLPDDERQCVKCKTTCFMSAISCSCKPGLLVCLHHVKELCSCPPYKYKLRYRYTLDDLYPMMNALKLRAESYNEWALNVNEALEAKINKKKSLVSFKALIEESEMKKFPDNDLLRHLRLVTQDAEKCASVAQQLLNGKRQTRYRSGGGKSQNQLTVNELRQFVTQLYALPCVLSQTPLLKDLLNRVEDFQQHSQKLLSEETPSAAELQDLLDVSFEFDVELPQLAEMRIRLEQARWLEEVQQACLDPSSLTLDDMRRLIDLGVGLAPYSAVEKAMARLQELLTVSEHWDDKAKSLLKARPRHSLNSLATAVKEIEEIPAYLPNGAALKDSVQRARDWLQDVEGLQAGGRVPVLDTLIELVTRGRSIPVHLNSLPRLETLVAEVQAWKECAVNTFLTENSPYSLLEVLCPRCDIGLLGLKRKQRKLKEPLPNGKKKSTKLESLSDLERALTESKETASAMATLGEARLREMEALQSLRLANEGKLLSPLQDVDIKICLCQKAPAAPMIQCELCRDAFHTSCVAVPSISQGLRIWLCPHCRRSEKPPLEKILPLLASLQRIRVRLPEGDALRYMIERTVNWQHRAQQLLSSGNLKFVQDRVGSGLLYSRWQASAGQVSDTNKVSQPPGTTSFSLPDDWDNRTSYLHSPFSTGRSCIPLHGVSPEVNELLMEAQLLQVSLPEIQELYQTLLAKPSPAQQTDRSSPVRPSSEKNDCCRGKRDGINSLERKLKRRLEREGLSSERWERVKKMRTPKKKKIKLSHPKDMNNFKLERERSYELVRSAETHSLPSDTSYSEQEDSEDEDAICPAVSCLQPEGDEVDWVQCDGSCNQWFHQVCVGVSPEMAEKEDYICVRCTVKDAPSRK
Experiment: Optimization screen for KDM5B Histone Demethylases FDH coupled qHTS against the LOPAC library (AID 1347166)
Settings: KDM5B demethylation, FDH-coupled NADH fluorescence (FDH is formaldehyde dehydrogenase); series mostly up to 57.5 µM
In short: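 KDM5BDeltaAP (200nM final) in 50mM HEPES pH 7.5, 0.01% Tween-20 was preincubated with compound for 10 min at room temperature. A substrate mix of 12.5uM H3K4Me3, 25uM a-ketoglutarate, ascorbate, Fe2+, NAD+ and formaldehyde dehydrogenase was then added. NADH fluorescence (340/450 nm) was read initially and after 30 min.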
With COc1ccccc1N1CCN(CCCNc2cc(=O)n(C)c(=O)n2C)CC1 the outcome was “inactive”. With Cc1cccc(C)c1OCC(C)N (stereo not drawn) the outcome was “inactive”. With COC(=O)[C@@H]1[C@H]2C[C@H]3c4[nH]c5ccccc5c4CCN3C[C@@H]2CC[C@@H]1O the outcome was “inactive”. In the case of CC(=O)c1ccc(S(=O)(=O)NC(=O)NC2CCCCC2)cc1, the outcome is reported as “inactive”. In the case of O=C1NC(=O)C(c2ccccc2)(c2ccccc2)N1, the outcome is reported as “inactive”. For CCN(CC)C(=O)c1ccc(O)c(OC)c1, the outcome was “inactive”. In the case of CCCCCN(C)CCC(O)(P(=O)(O)O)P(=O)(O)O, the outcome is reported as “inactive”. For CCCNC(=O)NS(=O)(=O)c1ccc(Cl)cc1, the outcome was “inactive”. For CCN(CC)CCOC(=O)c1ccc(N)cc1, the outcome was “inactive”. For CCN(CC)CCNC(=O)c1ccc(N)cc1, the outcome was “inactive”. In the case of CCN1CCC[C@H]1CNC(=O)c1cc(S(N)(=O)=O)ccc1OC, the outcome is reported as “inactive”. With CCn1cc(C(=O)O)c(=O)c2ccc(C)nc21 the outcome was “inactive”. For CC(C)OC(=O)C(C)(C)Oc1ccc(C(=O)c2ccc(Cl)cc2)cc1, the outcome was “inactive”.

System: not listed separately
Experiment: Vero cells viability qHTS for Zika virus inhibitors (AID 1347167)
Settings: cytotoxicity counter-screen (Zika); series mostly up to 45.9 µM
In short: (§1)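 qHTS titration; 24-48 h compound exposure, 37 degrees C/5% CO2; DMEM, 4% FBS; CellTiter Glo ATP luminescence.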
For NC(=O)c1cccc2[nH]c(-c3ccc([C@H]4CCCN4)cc3F)nc12, the Potency was “inactive”. In the case of C[C@H](NC(=O)C(=O)Nc1ccccc1C(C)(C)C)C(=O)N[C@@H](CC(=O)O)C(=O)COc1c(F)c(F)cc(F)c1F, the Potency is reported as “inactive”. For COc1ccc2cc(-c3nc(-c4ccc(S(C)=O)cc4)[nH]c3-c3ccncc3)ccc2c1 (stereo not drawn), the Potency was “inactive”. For CS(=O)c1ccc(-c2nc(-c3ccc(F)cc3)c(-c3ccncc3)[nH]2)cc1 (stereo not drawn), the Potency was “inactive”. With Cc1ccn(-c2ccc(-c3ncco3)cc2)c(=O)c1-c1ccc2nc(N)ncc2c1 the Potency was “inactive”. In the case of CC1CCC(C(=O)N(c2cc(C#CC(C)(C)C)sc2C(=O)O)C2CCC(O)CC2)CC1 (stereo not drawn), the Potency is reported as “inactive”.

System: not listed separately
Experiment: HepG2 cells viability qHTS for Zika virus inhibitors (AID 1347168)
Settings: Zika counter-screen; series mostly up to 45.9 µM
In short: as §1
In the case of NC(=O)c1cccc2[nH]c(-c3ccc([C@H]4CCCN4)cc3F)nc12, the outcome is reported as “inactive”. In the case of C[C@H](NC(=O)C(=O)Nc1ccccc1C(C)(C)C)C(=O)N[C@@H](CC(=O)O)C(=O)COc1c(F)c(F)cc(F)c1F, the outcome is reported as “inactive”. With CS(=O)c1ccc(-c2nc(-c3ccc(F)cc3)c(-c3ccncc3)[nH]2)cc1 (stereo not drawn) the outcome was “inactive”. In the case of Cc1ccn(-c2ccc(-c3ncco3)cc2)c(=O)c1-c1ccc2nc(N)ncc2c1, the outcome is reported as “inactive”. In the case of CC1CCC(C(=O)N(c2cc(C#CC(C)(C)C)sc2C(=O)O)C2CCC(O)CC2)CC1 (stereo not drawn), the outcome is reported as “inactive”.

System: not listed separately
Experiment: Tertiary RLuc qRT-PCR qHTS assay for Zika virus inhibitors (AID 1347169); note: top concentration of the series differs between compounds; nearly all actives have a fitted effect of over 55% in size
Settings: infected Vero cells, reporter luminescence, 48-72 h; series mostly up to 45.9 µM
In short: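 Vero cells (1,000 per well) plated overnight at 37 degrees C, treated with compound in DMSO, then infected with recombinant ZIKV-RLuc (Cambodian) at MOI 1-2 for 48-72 hrs. Live-cell Renilla luciferase substrate added; luminescence read after 1-1.5 hrs.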
In the case of NC(=O)c1cccc2[nH]c(-c3ccc([C@H]4CCCN4)cc3F)nc12, the Potency is reported as “inactive”. In the case of O=c1c(O)c(-c2ccc(O)cc2)oc2cc(O)cc(O)c12, the activity change, negative = inhibition is reported as 13.5% [at 0.997 µM] (inactive). In the case of C[C@H](NC(=O)C(=O)Nc1ccccc1C(C)(C)C)C(=O)N[C@@H](CC(=O)O)C(=O)COc1c(F)c(F)cc(F)c1F, the Potency is reported as “inactive”. In the case of O=C(O)c1c(Cl)c(Cl)c(Cl)c(Cl)c1-c1c2cc(I)c(=O)c(I)c-2oc2c(I)c(O)c(I)cc12, the Potency is reported as “inactive”.

From PubChem BioAssay (NCATS)
